Measurements reported in PubChem BioAssay.
Calls of active or inactive are those of the source.

Assays:
[1] = test system: Plasmodium falciparum Sir2 (PF13_0152, Sir2A); assay: Plasmodium falciparum Sir2A binding compounds – biochemical, small-molecule microarray, 635 nm fluorescence, primary screen (AID 1098); settings: fluorescence 635 nm, higher = more signal;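 also: score merges spot fluorescence intensity with its signal-to-noise ratio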
[2] = probe aDKK1 binding to arrayed compounds – biochemical, biotinylated probe, 635/667 nm fluorescence, primary screen (AID 1099); settings: small-molecule microarray, higher = more signal;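 also: score merges 667nm spot fluorescence with signal to noise across triplicate slides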
[3] = probe aCHRDL2 binding to arrayed compounds – biochemical, biotinylated probe, 635/667 nm fluorescence, primary screen (AID 1100); settings: small-molecule microarray, higher = more signal
[4] = change in splice reporter luminescence, either direction, cell-based, HEK293, spliceosome inhibition project, primary screen (AID 1101); settings: HEK293 splicing luciferase reporter, 24 h, higher = more signal, called active from +8 up or from −8 down;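 also: HEK293 cells carrying a splicing-competent luciferase reporter gene; test concentration not given here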
[5] = molecular target: Fibroblast growth factor 10 (Homo sapiens) (UniProt O15520); assay: compounds binding fibroblast growth factor 10 – biochemical, small-molecule microarray, 635 nm fluorescence, primary screen (AID 1102); settings: FGF10 binding, fluorescence 635 nm, higher = more signal
[6] = test system: glycogen synthase kinase-3 (GSK3A per assay name; protocol says GSK3B); assay: compounds binding glycogen synthase kinase-3 – biochemical, small-molecule microarray, 635 nm fluorescence, GSK3A, primary screen (AID 1103); settings: fluorescence 635 nm, higher = more signal; also: the record names both GSK3A and GSK3B
[7] = molecular target: Epidermal growth factor receptor (Homo sapiens) (UniProt P00533); assay: compounds binding epidermal growth factor receptor – biochemical, small-molecule microarray, 635 nm fluorescence, primary screen (AID 1104); settings: EGFR binding, higher = more signal;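 also: score merges 667 nm emission intensity with spot signal to noise over triplicate slides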
[8] = molecular target: Follistatin-related protein 3 (Homo sapiens) (UniProt O95633); assay: compounds binding follistatin-related protein 3 – biochemical, small-molecule microarray, 635 nm fluorescence, primary screen (AID 1105); settings: FSTL3 binding, higher = more signal;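 also: score merges emission near 667 nm and signal to noise per printed spot across three slides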
[9] = molecular target: Dickkopf-related protein 1 (Homo sapiens) (UniProt O94907); assay: small molecules binding DKK1 protein – biochemical, small-molecule microarray, 635 nm fluorescence scan, primary screen (AID 1106); settings: higher = more signal;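 also: score merges emission near 667 nm with signal to noise over three replicate slides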
[10] = test system: Inhibin beta A chain (activin A); assay: small molecules binding activin A – biochemical, small-molecule microarray, 635 nm fluorescence scan, primary screen (AID 1107); settings: INHBA, higher = more signal;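 also: mouse activin A protein probed at 4.33 µg/mL on printed slides; score merges bound-protein fluorescence near 667 nm with spot signal-to-noise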
[11] = test system: Human papillomavirus type 1a protein E7 (residues 44-93); assay: small molecules binding HPV E7 44-93 – biochemical, small-molecule microarray, residues 44-93, 635 nm fluorescence, primary screen (AID 1108); settings: fluorescence 635 nm, higher = more signal;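 also: E7 fragment applied at 1 µg/mL in TBST for 1 h at 4 C; score combines spot fluorescence with its signal to noise ratio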
[12] = hepatitis C replication reporter changes, two-sided – Huh7 cells, luciferase reporter, HCV replication inhibitor project, primary screen (AID 1109); settings: Huh7 HCV replicon luciferase reporter, 48 h; higher = more signal;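 also: huh7 hepatoma cells harbouring a luciferase neomycin HCV replicon reporter; luciferase luminescence as measure of HCV replicon replication; test concentration not given here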
[13] = molecular target: Left-right determination factor 2 (Homo sapiens) (UniProt O00292); assay: small molecules binding LEFTY2 protein – biochemical, small-molecule microarray, 635 nm fluorescence scan, primary screen (AID 1110); settings: higher = more signal
[14] = molecular target: Calmodulin-1 (Homo sapiens) (UniProt P0DP23); assay: small molecules binding calmodulin-1 with EGTA – biochemical, small-molecule microarray, Cy5-labelled CALM1, profiling panel (AID 1111); settings: Cy5-CALM1 binding fluorescence, higher = more signal;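 also: labelled calmodulin applied in Tris saline Tween buffer holding calcium plus EGTA and DTT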
[15] = molecular target: Calmodulin-1 (Homo sapiens) (UniProt P0DP23); assay: small molecules binding Ca-loaded calmodulin-1 – biochemical, small-molecule microarray, Cy5-labelled CALM1, plus calcium, artefact control for SMM control-protein annotation, profiling panel (AID 1112); settings: Cy5-CALM1 binding fluorescence, higher = more signal;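 also: score merges spot fluorescence with signal to noise from triplicate slides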
[16] = probe aWnt5a binding to arrayed compounds – biochemical, biotinylated probe, 635/667 nm fluorescence, primary screen (AID 1113); settings: small-molecule microarray, higher = more signal;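 also: score merges 667 nm fluorescence intensity with signal-to-noise per printed feature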
[17] = probe aShh binding to arrayed compounds – biochemical, biotinylated probe, 635/667 nm fluorescence, primary screen (AID 1114); settings: small-molecule microarray, higher = more signal;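 also: probe is biotin-labelled aShh protein from a stem cell growth factor screen; measures binding of labelled protein to compounds printed on the slide; score merges feature fluorescence at 667 nm with signal-to-noise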
[18] = probe aNog binding to arrayed compounds – biochemical, biotinylated probe, 635/667 nm fluorescence, primary screen (AID 1115); settings: small-molecule microarray, higher = more signal;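 also: probe is biotinylated aNog protein used at 0.15 µg/mL for 1 h at 4 C; z-score combines 667 nm fluorescence of each spot with its signal to noise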
[19] = molecular target: Torsin-1A-interacting protein 1 (Homo sapiens) (UniProt Q5JTV8); assay: compound microarray binding of lysate hLAP1 – cell lysate, small-molecule microarray, COS7 lysate, 635/667 nm fluorescence, primary screen (AID 1116); settings: 635 nm fluorescence, higher = more signal
[20] = molecular target: Alpha-bungarotoxin (Bungarus multicinctus) (UniProt P60615); assay: compounds binding labelled alpha-BTX control protein – biochemical, small-molecule microarray, Alexa647 label, 635/667 nm fluorescence, artefact control for SMM control protein annotation, profiling panel (AID 1117); settings: alpha-BTX-A647 binding fluorescence, higher = more signal
Alpha-bungarotoxin (Bungarus multicinctus), sequence (P60615 whole entry, looked up): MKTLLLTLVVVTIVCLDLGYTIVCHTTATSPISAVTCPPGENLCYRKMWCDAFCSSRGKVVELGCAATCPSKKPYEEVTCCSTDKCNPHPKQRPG

Fibroblast growth factor 10 (Homo sapiens), sequence (O15520 whole entry, looked up): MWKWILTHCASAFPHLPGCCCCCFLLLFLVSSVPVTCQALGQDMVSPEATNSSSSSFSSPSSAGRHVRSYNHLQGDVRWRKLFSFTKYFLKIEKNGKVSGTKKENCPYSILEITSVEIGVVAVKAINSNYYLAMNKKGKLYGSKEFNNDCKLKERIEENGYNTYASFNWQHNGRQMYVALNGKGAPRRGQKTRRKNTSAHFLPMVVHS
Follistatin-related protein 3 (Homo sapiens), sequence (O95633 whole entry, looked up): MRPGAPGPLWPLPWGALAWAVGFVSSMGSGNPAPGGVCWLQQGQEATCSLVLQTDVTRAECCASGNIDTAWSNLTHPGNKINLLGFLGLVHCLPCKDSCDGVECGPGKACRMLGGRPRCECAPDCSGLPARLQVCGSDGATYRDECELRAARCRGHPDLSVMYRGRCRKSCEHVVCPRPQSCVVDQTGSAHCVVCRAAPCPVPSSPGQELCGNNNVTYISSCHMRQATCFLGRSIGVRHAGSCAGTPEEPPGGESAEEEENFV
Left-right determination factor 2 (Homo sapiens), sequence (O00292 whole entry, looked up): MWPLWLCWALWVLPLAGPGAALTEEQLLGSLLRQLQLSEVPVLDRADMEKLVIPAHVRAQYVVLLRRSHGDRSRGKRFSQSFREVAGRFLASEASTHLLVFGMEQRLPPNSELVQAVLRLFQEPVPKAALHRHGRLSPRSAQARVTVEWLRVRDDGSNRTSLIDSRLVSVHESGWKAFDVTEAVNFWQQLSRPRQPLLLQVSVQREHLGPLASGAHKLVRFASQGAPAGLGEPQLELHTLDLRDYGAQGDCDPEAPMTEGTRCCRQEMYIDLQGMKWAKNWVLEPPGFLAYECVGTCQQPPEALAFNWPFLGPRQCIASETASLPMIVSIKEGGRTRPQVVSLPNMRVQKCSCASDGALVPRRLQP
Torsin-1A-interacting protein 1 (Homo sapiens), sequence (Q5JTV8 whole entry, looked up): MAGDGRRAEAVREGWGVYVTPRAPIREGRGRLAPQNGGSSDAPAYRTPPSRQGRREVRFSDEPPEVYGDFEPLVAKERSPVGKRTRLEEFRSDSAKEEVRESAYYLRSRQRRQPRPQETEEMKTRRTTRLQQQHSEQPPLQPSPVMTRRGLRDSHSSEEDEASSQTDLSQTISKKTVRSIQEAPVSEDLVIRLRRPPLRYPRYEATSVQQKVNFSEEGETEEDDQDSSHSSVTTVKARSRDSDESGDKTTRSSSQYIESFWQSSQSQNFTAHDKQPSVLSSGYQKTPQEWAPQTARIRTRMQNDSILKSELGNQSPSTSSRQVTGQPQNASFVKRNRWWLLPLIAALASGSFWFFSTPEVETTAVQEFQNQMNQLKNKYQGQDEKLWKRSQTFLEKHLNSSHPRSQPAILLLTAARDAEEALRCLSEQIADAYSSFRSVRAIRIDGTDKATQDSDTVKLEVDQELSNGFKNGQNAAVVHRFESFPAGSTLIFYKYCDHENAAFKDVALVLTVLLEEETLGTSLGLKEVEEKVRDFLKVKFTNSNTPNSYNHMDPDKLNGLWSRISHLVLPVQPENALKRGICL
Epidermal growth factor receptor (Homo sapiens), sequence (P00533 whole entry, looked up): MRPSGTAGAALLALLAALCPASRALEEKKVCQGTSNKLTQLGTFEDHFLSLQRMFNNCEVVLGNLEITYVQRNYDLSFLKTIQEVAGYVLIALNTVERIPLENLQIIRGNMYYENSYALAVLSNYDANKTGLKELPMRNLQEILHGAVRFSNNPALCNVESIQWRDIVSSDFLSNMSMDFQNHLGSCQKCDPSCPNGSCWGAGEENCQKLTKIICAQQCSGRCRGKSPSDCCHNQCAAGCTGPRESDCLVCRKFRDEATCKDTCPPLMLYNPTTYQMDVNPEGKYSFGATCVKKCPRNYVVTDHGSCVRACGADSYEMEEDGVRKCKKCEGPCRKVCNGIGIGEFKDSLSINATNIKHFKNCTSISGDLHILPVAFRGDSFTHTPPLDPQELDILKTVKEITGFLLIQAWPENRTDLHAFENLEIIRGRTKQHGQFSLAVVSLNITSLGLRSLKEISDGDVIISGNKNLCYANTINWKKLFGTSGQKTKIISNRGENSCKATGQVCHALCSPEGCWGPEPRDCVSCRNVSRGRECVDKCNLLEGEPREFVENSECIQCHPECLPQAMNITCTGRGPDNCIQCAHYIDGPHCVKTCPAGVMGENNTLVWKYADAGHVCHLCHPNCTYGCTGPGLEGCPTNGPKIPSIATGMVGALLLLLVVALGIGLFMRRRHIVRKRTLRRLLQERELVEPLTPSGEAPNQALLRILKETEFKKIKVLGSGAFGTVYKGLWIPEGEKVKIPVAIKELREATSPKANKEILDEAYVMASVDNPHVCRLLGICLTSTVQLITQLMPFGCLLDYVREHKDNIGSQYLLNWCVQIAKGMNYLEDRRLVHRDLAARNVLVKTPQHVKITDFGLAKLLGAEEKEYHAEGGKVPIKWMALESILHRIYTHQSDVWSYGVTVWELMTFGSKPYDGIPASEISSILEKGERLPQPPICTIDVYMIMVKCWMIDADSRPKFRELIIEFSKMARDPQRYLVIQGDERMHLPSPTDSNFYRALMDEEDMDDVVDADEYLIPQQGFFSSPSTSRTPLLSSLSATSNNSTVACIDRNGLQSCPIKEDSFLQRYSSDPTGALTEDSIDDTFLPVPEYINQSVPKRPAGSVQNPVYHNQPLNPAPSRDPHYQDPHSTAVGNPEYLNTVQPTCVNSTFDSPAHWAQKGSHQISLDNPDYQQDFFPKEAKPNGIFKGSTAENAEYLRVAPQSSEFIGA
Dickkopf-related protein 1 (Homo sapiens), sequence (O94907 whole entry, looked up): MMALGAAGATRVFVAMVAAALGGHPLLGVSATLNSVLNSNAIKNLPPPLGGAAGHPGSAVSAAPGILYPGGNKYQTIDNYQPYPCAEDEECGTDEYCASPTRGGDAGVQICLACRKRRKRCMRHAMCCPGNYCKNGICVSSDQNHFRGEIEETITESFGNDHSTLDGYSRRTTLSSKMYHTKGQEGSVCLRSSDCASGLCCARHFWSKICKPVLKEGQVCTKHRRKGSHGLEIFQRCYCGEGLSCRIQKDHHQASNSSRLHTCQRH

SMILES | composite z-score [1] | composite z-score [2] | composite z-score [3] | z-score [4] | composite z-score [5] | composite z-score [6] | composite z-score [7] | composite z-score [8] | composite z-score [9] | composite z-score [10] | composite z-score [11] | z-score [12] | composite z-score [13] | composite z-score [14] | composite z-score [15] | composite z-score [16] | composite z-score [17] | composite z-score [18] | composite z-score [19] | composite z-score [20]
COc1ccc(CCN2C(=O)[C@@]3(c4ccc([N+](=O)[O-])cc4)CC(=O)N(CC45CC6CC(CC(C6)C4)C5)[C@@H]3c3ccc(CO)cc32)cc1 | 1.42 | 0.463 | 0.761 | -0.604 (inactive) | -0.212 | 0.592 | -0.645 | -0.203 | -0.369 | 0.718 | -0.047 | -0.673 | 0.16 | 0.207 | -0.474 | -0.0101 | -0.181 | -0.476 | 0.352 | 0.119
COc1ccc([Si](C)(C)[C@H]2[C@H](CCO)O[C@@]3(C(=O)N(Cc4ccccc4)c4ccc(N5C(=O)c6cccc7cccc5c67)cc43)[C@@H]2C)cc1 | 0.0883 | 0.153 | 0.633 | -1.1 (inactive) | -0.558 | -0.636 | -0.835 | -0.574 | -0.784 | 0.629 | -0.137 | -4.5 | -0.681 | 0.793 | 0.906 | -0.124 | -0.0769 | 0.0936 | 0.461 | 0.524
COC(=O)[C@@]1(Cc2ccccc2N=[N+]=[N-])N=C(c2ccc(OCCCO)cc2)O[C@H]1c1ccccc1CN=[N+]=[N-] | 1.16 | 0.733 | 0.771 | 1.07 (inactive) | 0.468 | 0.393 | -0.34 | -0.0014 | -0.304 | 1.13 | 0.403 | -3.35 | -0.417 | 0.559 | 0.0128 | -0.0758 | -0.136 | 1.01 | 0.889 | 1.28
C#CCNC(/C=C/c1ccccc1)CO (stereo not given) | 0.0921 | -0.234 | -0.565 | 0.00978 (inactive) | 0.311 | 0.149 | 0.553 | 0.326 | 0.545 | 0.394 | 0.105 | 0.501 | 0.421 | -0.0934 | -0.448 | -0.172 | 0.0121 | -0.0784 | 0.296 | 0.331
O=C1O[C@H](c2ccccc2)[C@H](c2ccccc2)N2[C@H]1[C@@H](C(=O)NC[C@H](O)c1ccccc1)[C@]1(C(=O)Nc3ccc(C#CC4(O)CCCCCC4)cc31)[C@H]2c1ccc(OCCO)cc1 | 1.03 | 0.539 | 0.713 | -0.717 (inactive) | 0.599 | 0.563 | 0.0371 | 0.411 | 0.0407 | 0.0385 | 1.27 | -2.41 | -0.12 | 0.67 | 0.623 | -0.0276 | -0.106 | 0.319 | 0.933 | 1.41
CO[C@@H]1COC(=O)[C@H](C)NC(=O)CC=C[C@@H](C)[C@H](OC)COC(=O)[C@H](C)NC(=O)CC=C[C@H]1C | 0.343 | -0.58 | -0.717 | -0.415 (inactive) | 0.43 | 0.57 | 0.55 | 0.66 | 0.503 | 0.136 | 0.0508 | -0.0787 | 0.787 | -0.202 | -1.26 | -0.0684 | -0.223 | -0.248 | 0.0309 | -0.59
O=[N+]([O-])c1ccc(C[n+]2ccc3ccc(O)cc3c2)o1 | 0.595 | 0.174 | -0.144 | -0.0287 (inactive) | 0.297 | 0.314 | 0.219 | 0.42 | 0.0242 | 0.618 | -0.0611 | -0.95 | -0.0338 | 1.01 | 0.287 | -0.0435 | 0.673 | -0.206 | -0.314 | 2.53
CO[C@H]1COC(=O)[C@H](C)COC(=O)[C@H](Cc2ccccc2)NC(=O)CC=C[C@H]1C | 1.01 | -0.345 | -1.3 | -0.857 (inactive) | 0.245 | -0.232 | 0.843 | 1.31 | 1.68 | 1.26 | -0.943 | -0.56 | 1.09 | -1.37 | -1.74 | 0.266 | 0.223 | 0.653 | -0.0597 | -0.948
CCCC=C(CCC)[C@@H](NC(=O)c1ccccc1)c1ccccc1 | -0.597 | 0.712 | 1.07 | -0.0542 (inactive) | -0.0829 | -1.87 | -0.292 | -0.501 | -0.0056 | 1.16 | 0.0084 | -0.12 | -0.621 | 0.323 | 1.09 | -0.0299 | 0.217 | 0.766 | -0.439 | -0.445
CO[C@H]1COC(=O)CC=C[C@H](C)[C@@H](OC)COC(=O)CC=C[C@@H]1C | 0.697 | -0.546 | -1.11 | -1.06 (inactive) | 0.597 | 0.309 | 0.751 | 0.522 | 0.991 | 0.716 | -0.366 | -0.0985 | 0.724 | -1.61 | -1.87 | -0.181 | 0.126 | -0.63 | -0.0807 | -0.86
CN1C(=O)C2C=CC(C(O)C3CC=CCC3)N(Nc3ccccc3)C2C1=O (stereo not given) | 1.09 | 0.642 | 0.533 | 1.2 (inactive) | 0.989 | 0.879 | 1.07 | 1.45 | 1.06 | 1.3 | 1.24 | -0.556 | 0.76 | 1.55 | 0.129 | -0.0792 | -0.0289 | 0.897 | 0.764 | 1.58
